From PubChem
The list is not random: actives were taken first. Their share in the collection is about 19%.
KB-V1 MDR tox: kills drug-selected multidrug resistant KB-V1 cells | KB-V1 MDR cells viability, CellTiter-Glo, 72 h | Potency, µM (highest dose often 46.1 µM), most hits filed as cytotoxic | 400,000 compounds, 3.4% hits; further: nearly all actives have a fitted effect of over 60% in size
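qHTS viability screen in drug-selected KB-V1 MDR cells: 72 h compound treatment at 37 degrees C, ATP luminescence end point.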
KB-3-1 cytotox: KB-3-1 parental cell cytotoxicity. 400,000 compounds, 1.4% hits. Potency, µM (doses to about 46.1 µM), actives largely listed as cytotoxic. KB-3-1 viability, CellTiter-Glo ATP luminescence, 72 h; further: nearly all actives have a fitted effect of over 60% in size
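Luminescent ATP read-out (CellTiter-Glo) measures survival of drug-naive KB-3-1 cells after 72 h compound exposure at 37 °C. Titration series was screened from lowest to highest concentration, with DMSO vehicle plates as background controls.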
TDP1 cell noCPT: qHTS for Inhibitors of human tyrosyl-DNA phosphodiesterase 1 (TDP1): qHTS in cells in absence of CPT; DT40 Tdp1-/- hTDP1 cells, no CPT, ATP luminescence, 48 h; Potency, µM (highest dose often 46.2 µM), usual class: inhibitors; 420,000 compounds, 15% hits; further: nearly all actives have a fitted effect of over 55% in size
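DT40 Tdp1-/-;hTDP1 cells, no CPT (DMSO vehicle only), 400 cells/well; compounds pin-transferred; ≥48 hr, 37 °C; CellTiter-Glo 30 min RT dark, luminescence read.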
HT1080 IDH1KD tx: toxicity to HT-1080 IDH1 knockdown cells (counter line); HT-1080 IDH1 knockdown viability, ATP luminescence, 48 h; Potency, µM (top dose mostly 46.1 µM), actives largely listed as cytotoxic; 360,000 compounds, 2% hits; AID 686971
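Cytotoxicity counter-line: IDH1KD HT-1080, 48 h, CellTiter-Glo. Curves classed by r2, magnitude and activity.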
TDP1 cell CPT: growth inhibition of DT40 Tdp1-/-;hTDP1 cells with camptothecin (screen for TDP1 inhibitors); chicken DT40 Tdp1-/-;hTDP1 cells + 20 nM CPT, ATP luminescence, 48 h; Potency, µM (series often up to 46.2 µM), actives largely listed as inhibitors; 420,000 compounds, 12% hits; AID 686979; further: nearly all actives have a fitted effect of over 55% in size
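Chicken DT40 Tdp1-/- cells stably complemented with human TDP1 were seeded at 400 cells/well in medium containing 20 nM camptothecin, exposed to pin-transferred compounds, and grown at 37 °C for at least 48 hr. Viability was read as ATP luminescence.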
HT1080-NT tox: kills 2HG-producing HT-1080-NT fibrosarcoma cells; HT-1080-NT fibrosarcoma viability, CellTiter-Glo ATP luminescence, 48 h; Potency, µM (titrated, usually from 46.1 µM), usual class: cytotoxic; 360,000 compounds, 1.6% hits;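 further: NT is the 2HG producing partner of a matched IDH1 knockdown line; nearly all actives have a fitted effect of over 55% in size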
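Fibrosarcoma NT cells, 750 per well in 5% FBS RPMI, were exposed to compound for 48 hours. Viability: CellTiter-Glo luminescence.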
A number is an active result; n = inactive; u = inconclusive; x = not tested or not shown. The call rests on the fitted dose curve; in most records, active means well fitted curve in the direction sought with a large enough effect; inconclusive means small, poorly fitted or top-dose-only effect, or another doubt; inactive means no such curve, though single readings can be large; an effect the other way counts as inactive or inconclusive.

SMILES	KB-V1 MDR tox	KB-3-1 cytotox	TDP1 cell noCPT	HT1080 IDH1KD tx	TDP1 cell CPT	HT1080-NT tox
O=C(CSc1nnc(C2COc3ccccc3O2)o1)N1CCCCC1 (stereo not drawn)	n	n	n	n	n	n
CCCOc1ccc(/C=N/NC(=O)CN(c2ccc(OCC)cc2)S(C)(=O)=O)cc1	n	n	n	n	n	n
CN1CCCC(C(=O)Nc2cccc(Cl)c2)CC1 (stereo not drawn)	n	n	n	n	n	n
O=C(/C=C/NNC(=O)c1ccccc1)c1ccccc1	n	u	0.82µM	n	0.58µM	n
Nc1nc2cc(S(=O)(=O)N3CCOCC3)ccc2o1	n	n	u	n	23µM	n
COC(=O)[C@H](Cc1ccccc1)NC(=O)C1CCN(C(=O)[C@H](C)NS(=O)(=O)c2ccc(C)cc2)CC1	n	n	n	n	n	n
Cn1nc(-c2ccc(Cl)cc2)c2cc(C(=O)NC3CC3)sc21	u	n	u	n	u	n
CN(Cc1ccccc1)C(=O)c1ccc(NC(=O)Cc2ccc(NC(=O)C3CCN(C(=O)C4CCC4)CC3)cc2)cc1	n	n	u	n	u	n
CCN(CC(=O)NC(C)C)Cc1nc2c(Br)cc(Br)cc2c(=O)[nH]1	9.2µM	n	u	n	n	n
COc1ccc(CCNC(=O)Cn2c(-c3ccc(F)cc3)cc(C(C)=O)c2C)cc1OC	n	n	21µM	x	26µM	x
Cc1ccc(S(=O)(=O)N2CCC(C(=O)N3CCC3)CC2)cc1	n	n	n	n	u	n
CS(=O)(=O)c1ccc(Nc2nc(C(N)Cc3ccc(F)cc3)cs2)cc1 (stereo not drawn)	n	n	20.6µM	n	16.4µM	n
CCN1CCN(C(=S)Nc2ccc3nc4n(c(=O)c3c2)CCCCC4)CC1	n	n	n	n	n	n
Cc1ccc(CNC(=O)c2cc(C3CC3)nc3c2cnn3C(C)C)cc1	n	n	18µM	n	u	n
Cc1nnc(N2C(=O)C(=O)/C(=C(\O)c3ccc4c(c3)CC(C)O4)C2c2ccccc2)s1 (stereo not drawn)	n	n	n	n	n	n
Cc1ccc2c(c1)cc(CN(Cc1ccco1)C(=O)COc1ccccc1)c1nnnn12	u	u	23.1µM	n	u	n
Clc1ccc2nc(C3CCCCC3)c(Cc3ccccc3)n2c1	n	n	n	n	n	n
C=CCn1c(CNc2ccccc2)nnc1SCC(=O)N/N=C/c1ccc(O)cc1O	n	n	u	u	18µM	u
O=C(Cn1cnc([N+](=O)[O-])c1)Nc1cc(Oc2ccc(Cl)cc2Cl)cc([N+](=O)[O-])c1	n	u	16µM	u	16µM	21µM
CNc1cc(-c2cnn(CC(C)C)c2)ncn1	n	n	n	n	n	n
CC(=O)c1ccc(S(=O)(=O)NC2CC(=O)N(c3ccc(C)c(C)c3)C2)cc1 (stereo not drawn)	n	n	15µM	n	15µM	n
CC(C)c1ccc(NC(=O)C2Cc3c(-c4cccc(F)c4)ccnc3O2)cc1 (stereo not drawn)	u	u	9.2µM	u	16µM	u
O=C(NCc1ccc2c(c1)OCO2)c1nn2cccnc2c1Cl	n	n	n	n	n	n
O=C(COc1ccccc1[N+](=O)[O-])N1CCC(Cc2ccccc2)CC1	u	n	n	n	n	n
Cc1ccc(S(=O)(=O)Nc2ccccc2O)cc1	n	n	n	n	n	n
SMILES	KB-V1 MDR tox	KB-3-1 cytotox	TDP1 cell noCPT	HT1080 IDH1KD tx	TDP1 cell CPT	HT1080-NT tox
COc1ccc(NC(=O)CSc2nc3ccccc3nc2N2CCOCC2)cc1	n	n	n	n	n	n
CC1CCN(S(=O)(=O)c2cn(CC(=O)N3CC(C)CC(C)C3)c(=O)c3ccccc23)CC1 (stereo not drawn)	1.3µM	n	u	n	n	n
CCOC(=O)N1CCc2c(sc(NCc3sccc3C)c2C(=O)Nc2ccc(OC)cc2OC)C1	n	n	u	x	u	x
Cc1ccc(C(=O)NC(=S)Nc2ccc(CN3CCOCC3)cc2)cc1	n	n	u	n	20.6µM	n
C/C(O)=C\c1nc2ccccc2oc1=O	n	u	7.3µM	u	10µM	n
CCC(CC)C(=O)N1c2ccccc2C(C)(c2ccccc2)CC1(C)C (stereo not drawn)	n	n	23µM	x	18µM	x
CC(=O)c1c(C)[nH]c(C(=O)N2CCN(S(=O)(=O)c3ccc(C)cc3C)CC2)c1C	n	n	18.4µM	n	u	n
Cc1ccc(NC(=O)CCN2CCOCC2)cc1C	n	n	n	n	n	n
O=C(CCNS(=O)(=O)c1ccc2c(c1)CCN2C(=O)C1CC1)Nc1ccc(Cl)cc1	n	n	12µM	x	10µM	x
NNC(=O)CNC(c1ccccc1)c1cc(Br)ccc1NC(=O)CCN1CCOCC1 (stereo not drawn)	n	n	13µM	n	23.1µM	n
CCOC(=O)N1CCc2c(sc(NCc3cc(OC)c(OC)cc3OC)c2C(=O)Nc2ccc(OCC)cc2)C1	n	n	u	x	u	x
c1ccc(CN2CCC(=NNc3nc4ccccc4[nH]3)CC2)cc1	n	n	n	u	n	n
COc1ccc(CC(=O)NCc2nnc(SCCOc3ccccc3)n2C)cc1	n	n	u	n	u	n
Cc1ccc(-c2nc(N3CCOCC3)sc2C(=O)N2CCCCC2)cc1	18µM	n	u	n	n	n
CN(Cc1cc(Br)cc(Br)c1N)C1CCCCC1	x	x	9.4µM	x	u	x
COc1ccc(Cl)cc1NS(=O)(=O)c1c(C)nc2sccn2c1=O	n	n	n	n	n	n
Cc1ccc2c(c1)nnn2C1CCN(S(=O)(=O)c2ccc3ccccc3c2)CC1	21µM	n	u	u	u	u
COc1ccc(N2CCN(C(=O)c3sc4nc5n(c(=O)c4c3C)CCC5)CC2)cc1	n	n	23µM	x	u	x
CC(C)(C)c1ccc(-n2ncc3c2CCCC3NC(=O)C2=NNC(=O)CC2)cc1 (stereo not drawn)	n	u	u	n	u	n
COc1ccc(Cl)cc1NS(=O)(=O)c1cccc(C(=O)NC2CCN(Cc3ccccc3)CC2)c1	n	n	u	n	u	u
CCCOc1ccc(C2C(=O)N(C3CCCCCC3)CC(=O)N2Cc2ccccc2OC)cc1OC (stereo not drawn)	x	x	16µM	x	26µM	x
CC(N)c1csc(NC(=O)c2cc(C(C)(C)C)nn2Cc2ccccc2)n1 (stereo not drawn)	u	u	21µM	u	18µM	18µM
